Compound activity deposited in PubChem BioAssay by several laboratories.
A selection: hits, their analogues and other compounds. The true share with any hit is near 4.3%.
HGIII-sPLA2 inh: Inhibits HGIII-sPLA2 liposome hydrolysis, primary screen; Q9NZ20; QFRET BODIPY PC-A2 liposome hydrolysis, fluorescence; actives 0.56% (n = 370,000); inhibition, % at 12.2 µM;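 active means inhibition above mean plus 3 SD of compounds lying within the high and low control bounds, cut at about 19% in these data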;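 further: 0% = median of test compound wells and 100% = no enzyme DMSO wells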
ADAM17 inh: ADAM17 inhibition, QFRET primary screen; P78536; recombinant ADAM17, EDANS/DABCYL FRET peptide cleavage; inhibition, % at 6.95 µM; actives 0.83% (n = 370,000); AID 720648;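 active means inhibition above the mean of compounds lying between control limits plus 3 SD, set per campaign, cut at about 8.5% in these data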;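 further: 0% = DMSO-only wells as the low control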
FAS TE block: inhibitors of human fatty acid synthase thioesterase domain. P49327. actives 0.67% (n = 360,000). recombinant FAS-TE, OMFH fluorogenic substrate, fluorescence endpoint. inhibition, % at 15 µM. AID 602261;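 active means compounds whose normalised, plate-corrected inhibition of enzyme fluorescence in the single-dose primary screen is 50% or more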;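 further: 0% = DMSO with enzyme and 100% = substrate without enzyme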
NR3A LBD binder: modulates the human NR3A ligand-binding domain | NR3A LBD differential scanning fluorimetry, Tm shift; 0% = protein alone, 100% = glycine-bound protein | Tm shift relative to glycine control, % at 25 µM | actives 2.5% (n = 340,000) | AID 1259313;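 active means melting temperature shift of at least 10% of the positive control shift, at one fixed dose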
ADAM10 inh: ADAM10 inhibition, QFRET primary screen | inhibition, % at 7 µM | recombinant ADAM10, EDANS/DABCYL FRET peptide cleavage, 3 h | actives 0.62% (n = 370,000) | O14672;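 active means inhibition above a per-campaign cutoff equal to the mean of compounds falling between control-based bounds plus 3 SD, cut at about 20% in these data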;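 further: 0% = DMSO wells while the 100% control is not disclosed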
Numbers without * were called inactive; i = inactive; x = no result given.

SMILES	HGIII-sPLA2 inh	ADAM17 inh	FAS TE block	NR3A LBD binder	ADAM10 inh
O=C(/C=C/c1ccc(Cl)cc1)Nn1c(-c2cccs2)nc2ccccc2c1=O	-8	0	2	13*	1
Oc1ccc(C[C@H]2CNC(=S)N2CCc2cc(C(F)(F)F)cc(C(F)(F)F)c2)cc1	-8	2	-1	31*	15
COC(=O)c1ccc(Cn2ccc3ccc(-c4ccc5ccn(Cc6ccc(OC)cc6)c5c4)cc32)cc1	11	-6	x	x	-18
OC(c1ccccc1)(c1ccccc1)C1CCN(CCCOc2ccc(Br)cc2)CC1	-12	6	x	x	9
COc1ccc(CNc2ccc([N+](=O)[O-])cc2C)cc1	7	-1	28	-7	6
COc1ccc(CN2C/C(=C/c3ccc(C)cc3)N3C(=O)C[C@@H](c4ccccc4)N=C23)c(OC)c1	-10	2	x	x	5
CC(=O)c1cc(-c2cccc(CO)c2)c(=O)n2c1CCC2	12	-11	x	x	-16
COc1ccc(-c2csc(-c3ccc(O)cc3)n2)cc1	-30	-3	18	24*	-14
Cc1ccc(C)c(Cn2nnc3c(=O)[nH]c(C4CCCN(C(=O)CC(C)C)C4)nc32)c1 (configuration not stated)	x	x	-4	-2	x
COC(=O)c1ccc(Cn2ccc3ccc(-c4ccc5ccn(Cc6ccc(C(=O)OC)cc6)c5c4)cc32)cc1	5	-7	x	x	-20
Cc1ccc(S(=O)(=O)C2(C(=O)NC3CCCCC3)CC2)cc1	5	1	-5	26*	6
Nc1[nH]c2cc(Cl)ccc2c1C(=O)N1CCOCC1	11	1	x	x	-7
O=C(Cc1ccccc1)Nc1nnc(-c2cccnc2)s1	1	-1	x	x	1
O=C(COc1ccc(/C=N/NC(=O)c2ccc(O)cc2)cc1)Nc1cccc([N+](=O)[O-])c1	0	-5	-3	31*	-1
Cc1ccc(C)c(-c2cc(C(=O)Nc3cccnc3)c3ccccc3n2)c1	1	4	5	11*	-3
COc1ccc(-c2nc(-c3ccc(NC(=O)c4ccc(Br)o4)cc3)no2)cc1OC	0	-3	11	26*	1
COc1ccc(-c2csc(NC(=O)CN3C(=O)CCC3=O)n2)c(OC)c1	-4	-1	-3	18*	-2
O=C(Nc1ccc(S(=O)(=O)N2CCOCC2)cc1)c1ccc(Cl)c([N+](=O)[O-])c1	7	-2	44	35*	-9
C#CCOCCOCCOCCNc1nc(N2CCN(C(=O)CCCCCCCCCCNC(=O)[C@H]([C@@H](C)CC)n3cc(CCCCN=C(N)N)nn3)CC2)nc(N2CCN(C(=O)CCCCCCCCCCNC(=O)[C@H](CO)n3cc(CCCCCN)nn3)CC2)n1	x	x	-47	17*	x
O=C(CSc1nc2ccccc2s1)Nc1ccc(N2CCOCC2)c(Cl)c1	4	4	18	6	-3
Nc1nonc1-n1nnc(C(=O)N/N=C/c2ccc3c(c2)OCO3)c1-c1ccccc1	-15	1	3	8	-2
O=C(Nc1cccc(-c2nc3ccccc3s2)c1)c1cccs1	0	1	44	12*	11
Cc1nc2sc(C(c3cccc(F)c3)N3CCC(O)CC3)c(O)n2n1 (configuration not stated)	0	-5	-10	10*	-10
COc1ccc(NC(=O)Nc2ccc(F)c(F)c2)c(OC)c1	5	3	-3	22*	7
Fc1cc(F)c(CSc2nnc(-c3cccnc3)n2Cc2ccccc2)cc1F	-3	-1	x	x	1
SMILES	HGIII-sPLA2 inh	ADAM17 inh	FAS TE block	NR3A LBD binder	ADAM10 inh
O=C(CCN1C(=O)S/C(=C\C=C\c2ccccc2)C1=O)Nc1ccc(O)cc1	-23	0	4	13*	2
Cc1ccc([C@@H]2CC=C(C(=O)O)[C@H](c3ccc(C(C)(C)C)cc3)N2S(=O)(=O)c2ccc(C)cc2)cc1	-36	4	19	-6	18
CCc1nc(Nc2cccc(O)c2)c2oc3ccccc3c2n1	x	x	8	21*	x
O=C(OCc1csc(-c2ccccc2)n1)c1ccc(O)cc1	-20	-1	3	20*	-5
Cc1ccc(CN2CCCCC(NC(=O)Nc3cccc(F)c3)C2=O)cc1 (configuration not stated)	0	-1	x	x	2
CC(Nc1nc(-c2ccccc2O)nc2ccccc12)c1ccccc1 (configuration not stated)	-21	2	37	22*	0
CCN1C(=O)[C@H]2[C@@H](c3ccc(-c4cccc(Cl)c4)c(OC)c3)N[C@@](Cc3ccccc3)(C(=O)OC)[C@H]2C1=O	2	-3	47	-1	-11
COC(=O)[C@]12CCCCC=C1N(Cc1ccc(OC)cc1)C(=O)[C@@H]2CC(=O)N1CCCCC1	-2	-3	x	x	-3
